Experimental data from PubChem BioAssay (EPA / NIEHS).
Results filed as inconclusive are left out. Activity calls are given as the source filed them. How the source made its calls: active means hit-call score of the fitted dose curve at least 0.9, where 1 is the maximum; inconclusive means response in the unintended direction; inactive means score below 0.9.

read-out: ABC Transporter (ABCB1), ABCB1 (gene 5243); test: CLD_ABCB1_6hr: CellzDirect (CLD) Gene Expression Assay for ABC Transporter (ABCB1) at 6 hours (AID 2283659);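 further: hits raise ABCB1 transcript above the DMSO vehicle baseline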
Description: CLD_6hr is a cell-based, multiplexed-readout assay that uses hepatocyte, a human liver primary cell, with measurements taken at 6 hours after chemical dosing in a 96-well plate.CLD_ABCB1_6hr is one of 16 assay component(s) measured or calculated from the CLD_6hr assay. It is designed to make measurements of mRNA induction, a form of inducible reporter, as detected with chemiluminescence signals by Quantitative Nuclease Protection Assay (qNPA) technology.Data from the assay component CLD_ABCB1_6hr was analyzed at the endpoint, CLD_ABCB1_6hr, in the positive analysis fitting direction relative to DMSO as the negative control and baseline of activity. Using a type of inducible reporter, gain-of-signal activity can be used to understand changes in the reporter gene as they relate to the gene ABCB1. Furthermore, this assay endpoint can be referred to as a primary readout. To generalize the intended target to other relatable targets, this assay endpoint is annotated to the transporter intended target family, where subfamily is ABC transporter.
Human hepatocyte cultures were treated daily for two consecutive days with fresh dosing solutions containing appropriate concentrations of the 320 ToxCast chemicals (chemical identities were blinded to CellzDirect and other ToxCast collaborators), vehicle control (0.2% DMSO), and positive control inducers as summarized in Table 1. Due to the large number of treatment groups and chemicals examined, the ToxCast chemicals were divided into two groups (spanning two independent cultures of hepatocytes from separate donor preparations (Hu778: ToxCast plates 1 and 2; Hu776: ToxCast plates 3 and 4). Each preparation of human hepatocyte cultures was treated with respective vehicle control, medium only control, set of six positive controls/reference chemicals for the five hepatic receptor pathways, and a subset of eight of the ToxCast chemicals (indoxacarb, pyrithiobac-sodium, norflurazon, cyhalofop-butyl, methomyl, thiram, acetochlor, and propiconazole). These replicate data, coupled with internal replicates designed within the blinded ToxCast chemical library, provided additional data to evaluate interindividual differences between hepatocyte preparations and their potential impact on chemical profiles.Cell morphology and integrity were evaluated using phase-contrast microscopy as an indicator of hepatocyte cell health (Tyson & Green, 1987). Cultures for each treatment group (i.e., media, vehicle [0.2% DMSO], positive control inducers [multiple concentrations], and the ToxCast chemicals [multiple concentrations]) were observed and cell morphology was assessed relative to vehicle control cultures at each harvest time point (0, 6, 24, or 48 h). […] Images were evaluated at the conclusion of the study to assess changes in cell integrity and account for the effects of chemical exposure on uncharacteristic changes in concentration-dependent gene expression profiles. The results from these determinations of apparent cytotoxicity were annotated (yes/no) alongside the corresponding qNPA data for reference.At the conclusion of each treatment period, hepatocyte cultures (96-well) were washed with 1 volume of HBSS, lysed by addition of 25 ul ArrayPlate lysis buffer (HTG, Tucson, AZ), and 70 ul/well of Denaturation Oil, denatured by incubation at 95C for 10 min, and frozen at approximately -70C until analysis by nuclease protection assay (qNPA) (Roberts et al., 2007). For qNPA analysis, cell lysates were thawed at 50C for approximately 30 min, qNPA probes were added, and samples were incubated at 95C for 10 min to begin the detection process by denaturing the target RNA, dissociating the duplexes and secondary structure hybridization. At the conclusion of the hybridization period, S1 nuclease reagent was added to each sample to digest all nonprotected nucleotides at 50C for 60-90 min. […]

| Compound | outcome |
| --- | --- |
| OCCOc1ccccc1 | inactive |
| CCc1ccc(C(=O)NN(C(=O)c2cc(C)cc(C)c2)C(C)(C)C)cc1 | inactive |
| CNC(=O)Oc1ccccc1OC(C)C | inactive |
| CNC(=O)/C=C(\C)OP(=O)(OC)OC | inactive |
| COc1cc(OC)nc(NC(=O)NS(=O)(=O)c2cc(NC=O)ccc2C(=O)N(C)C)n1 | inactive |
| CC[C@H](C)[C@H]1O[C@]2(C=C[C@@H]1C)C[C@@H]1C[C@@H](C/C=C(\C)[C@@H](O[C@H]3C[C@H](OC)[C@@H](O[C@H]4C[C@H](OC)[C@@H](O)[C@H](C)O4)[C@H](C)O3)[C@@H](C)/C=C/C=C3\CO[C@@H]4[C@H](O)C(C)=C[C@@H](C(=O)O1)[C@]34O)O2 (tested in a mixture with another compound) | inactive |
| C#CCN1C(=O)COc2cc(F)c(N3C(=O)C4=C(CCCC4)C3=O)cc21 | inactive |
| CCCN(CCOc1c(Cl)cc(Cl)cc1Cl)C(=O)n1ccnc1 | inactive |
| CCCN(CCC)c1c([N+](=O)[O-])cc(C(F)(F)F)cc1[N+](=O)[O-] | inactive |
| ClC1C(Cl)C(Cl)C(Cl)C(Cl)C1Cl (stereo not given) | inactive |
| O=[N+]([O-])c1c(Cl)c(Cl)c(Cl)c(Cl)c1Cl | inactive |
| COP(=S)(OC)Oc1ccc([N+](=O)[O-])cc1 | inactive |
| CN1CSC(=S)N(C)C1 | inactive |
| CCOc1nc(NC)nc(NC(=O)NS(=O)(=O)c2ccccc2C(=O)OC)n1 | inactive |
| CCOCN(C(=O)CCl)c1c(C)cccc1CC | inactive |
| Oc1cc(Cl)ccc1Oc1ccc(Cl)cc1Cl | inactive |
| Clc1ccccc1-c1nnc(-c2ccccc2Cl)nn1 | inactive |
| CCC(C)Nc1c([N+](=O)[O-])cc(C(C)(C)C)cc1[N+](=O)[O-] (stereo not given) | inactive |
| O=C1c2ccccc2C(=O)N1SC(Cl)(Cl)Cl | inactive |
| O=C(O)COc1ccc(Cl)cc1Cl | inactive |

| Compound | outcome |
| --- | --- |
| O=C(O)C(F)(F)C(F)(F)C(F)(F)C(F)(F)C(F)(F)C(F)(F)C(F)(F)F | inactive |
| Cc1[nH]c(=O)n(C(C)(C)C)c(=O)c1Cl | inactive |
| O=[N+]([O-])/N=C1\NCCN1Cc1ccc(Cl)nc1 | inactive |
| CCC(C)(C)C(=O)OC1=C(c2ccc(Cl)cc2Cl)C(=O)OC12CCCCC2 | inactive |
| O=C(O)CCCOc1ccc(Cl)cc1Cl | inactive |
| COC(=O)c1ccccc1S(=O)(=O)NC(=O)Nc1nc(C)nc(OC)n1 | inactive |
| CC(C)(C)C(O)/C(=C\c1ccc(Cl)cc1Cl)n1cncn1 (stereo not given) | inactive |
| CCOC1Oc2ccc(OS(C)(=O)=O)cc2C1(C)C (stereo not given) | inactive |
| Oc1ccc(Cl)cc1Cc1ccccc1 | inactive |
| CC1(C)C(C=C(Cl)Cl)C1C(=O)OC(C#N)c1ccc(F)c(Oc2ccccc2)c1 (stereo not given) | inactive |
| O=C(NC(=O)c1c(F)cccc1F)Nc1ccc(OC(F)(F)C(F)OC(F)(F)F)c(Cl)c1 (stereo not given) | inactive |
| COC(=O)c1ccccc1CS(=O)(=O)NC(=O)Nc1nc(OC)cc(OC)n1 | inactive |
| N#CN | inactive |
| CC(C)N(C(=O)COc1nnc(C(F)(F)F)s1)c1ccc(F)cc1 | inactive |
| CC(C)OC(=O)Nc1cccc(Cl)c1 | inactive |
| COP(=O)(OC)OC=C(Cl)Cl | inactive |
| CCS(=O)(=O)c1cccnc1S(=O)(=O)NC(=O)Nc1nc(OC)cc(OC)n1 | inactive |
| O=S1OCC2C(CO1)C1(Cl)C(Cl)=C(Cl)C2(Cl)C1(Cl)Cl (stereo not given) | inactive |
| C[C@H]1[C@H](c2ccc(Cl)cc2)SC(=O)N1C(=O)NC1CCCCC1 | inactive |
| CCC(C)(NC(=O)c1cc(Cl)c(C)c(Cl)c1)C(=O)CCl (stereo not given) | inactive |
